Screening data (PubChem)
A selection: hits, their analogues and other compounds. The true share with any hit is near 3.1%.
p53null 39C kill: selectivity test: cytotoxicity in p53 null cells, nonpermissive temperature. 55,000 tested, 0.97% active. H1299 p53-null (neo) cells, 39C, ATPlite viability, 24 h. Potency, µM (top dose mostly 46.1 µM), actives largely listed as cytotoxic; further: nearly all actives have a fitted effect of over 50% in size
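Temperature-shift cytotoxicity format: compound titrations on p53-null or A138V-expressing H1299 cells held 24 hr at 39C, cell ATP then measured, AC50 from Hill model.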
SKOV3 invasion: ovarian cancer metastasis inhibition, 3D TME model. SKOV3ip1-GFP adhesion/invasion on 3D omental model, fluorescence. Potency, µM (series often up to 45.8 µM), most hits filed as inhibitors. 46,000 tested, 0.1% active; further: nearly all actives have a fitted effect of over 65% in size
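Adhesion/invasion was scored as fixed GFP-labeled SKOV3ip1 cell counts (488/509 nm), normalized to DMSO and tomatine controls. Cancer cells in serum-free medium, with four compound doses (0.36-46 umol/L), sat 2 hr at RT then 16 hr at 37 C on a 48 hr fibroblast/mesothelial/ECM culture.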
pS6 MEF inh: reduces mTORC1 signaling in Tsc2 and p53 null MEF cells. Tsc2-/- p53-/- MEF, phospho-rpS6 immunofluorescence/PI, 24 h. Potency, µM (titrated, usually from 38.3 µM), most hits filed as inhibitors. 44,000 tested, 0.78% active; further: nearly all actives have a fitted effect of over 50% in size
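Read-out: phospho-S6 Alexa-488 intensity over PI intensity per well, scored as % active cells using thresholds from rapamycin (7.5 nM) and DMSO controls. Tsc2-/-, p53-/- MEFs exposed to compound for 24 h; PI cell count recorded as viability.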
PMP22 txn: PMP22 gene transcription modulation. S16 Pmp22-F2sN Schwann cells, FLuc/NLuc coincidence luminescence, 24 h. Potency, µM (highest dose often 57.5 µM), usual class: inhibitors. 43,000 tested, 2% active; active means clear falling dose curves in both reporters; inconclusive means both reporters move, but less clearly or upward; inactive means either reporter flat; the % is the NLuc reporter signal
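S16(c9) Schwann cells with FLuc/NLuc coincidence reporter in the Pmp22 3' UTR; compounds pin-transferred, 24 h at 37C. Dual-luciferase read: FLuc first, then NLuc after Stop&Glo, each 10 min at room temperature.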
p53null 32C tox: kills p53 null cells at the permissive temperature; 55,000 tested, 0.62% active; AID 903; Potency, µM (series often up to 46.1 µM), most hits filed as cytotoxic; H1299-neo p53 null cells, ATP luminescence, 24 h, 32C; further: nearly all actives have a fitted effect of over 55% in size
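Overnight 37C seeding (600 cells/well) of H1299-neo preceded a 24 hr, 32C exposure to compounds up to 46 uM. ATP levels, read by luminescence after 20 min at RT, indicated surviving cells.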
S16 F2sN tox: S16 Schwann cell cytotoxicity; S16 Pmp22-F2sN Schwann cells viability, CellTiter-Glo, 24 h; 43,000 tested, 0.48% active; Potency, µM (doses to about 57.5 µM), hits mostly cytotoxic; AID 1508642; further: nearly all actives have a fitted effect of over 65% in size
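Luminescence from CellTiter-Glo, read by CCD camera after a 15 min room-temperature incubation, served as the viability signal. Reporter Schwann cells (S16 Pmp22-F2sN) had been treated with pin-transferred compounds for 24 h at 37C.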
NLuc sat counter: counter-screen for PMP22 expression modulators: NanoLuc inhibition, saturating substrate. shares compounds with PMP22 txn. Secreted NLuc enzyme (filtered S16 cell medium), Nano-Glo luminescence. Potency, µM (top dose mostly 57.5 µM), usual class: inhibitors. 690 tested, 4% active. AID 1508638
NLuc Km counter: counter-screen for PMP22 expression modulators: NanoLuc inhibition at Km | 690 tested, 5% active | shares compounds with PMP22 txn | secreted NLuc enzyme, coelenterazine luminescence, Km conditions | Potency, µM (doses to about 57.5 µM), most hits filed as inhibitors | AID 1508639
FLuc counter: inhibits firefly luciferase, PMP22 counter-screen | purified P. pyralis FLuc, luminescence, 10 min | shares compounds with PMP22 txn | 690 tested, under 10 active | Potency, µM (series often up to 57.5 µM), hits mostly inhibitors
Target sequence (P08659 whole entry, looked up): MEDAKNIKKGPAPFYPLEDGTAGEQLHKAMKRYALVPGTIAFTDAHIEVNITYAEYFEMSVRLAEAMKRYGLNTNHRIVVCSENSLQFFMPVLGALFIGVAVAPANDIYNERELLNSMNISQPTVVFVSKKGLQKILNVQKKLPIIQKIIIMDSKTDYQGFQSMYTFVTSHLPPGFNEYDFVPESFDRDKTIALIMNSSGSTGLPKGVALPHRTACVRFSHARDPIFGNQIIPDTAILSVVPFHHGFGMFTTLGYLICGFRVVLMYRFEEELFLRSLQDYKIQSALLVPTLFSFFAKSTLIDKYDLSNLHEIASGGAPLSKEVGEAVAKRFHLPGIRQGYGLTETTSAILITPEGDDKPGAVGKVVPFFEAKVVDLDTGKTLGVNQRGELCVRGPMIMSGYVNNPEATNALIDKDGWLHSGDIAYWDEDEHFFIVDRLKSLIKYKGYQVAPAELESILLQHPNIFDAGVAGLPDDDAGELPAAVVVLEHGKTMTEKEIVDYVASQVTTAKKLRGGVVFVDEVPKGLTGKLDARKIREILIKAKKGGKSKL
S16 viab conf: confirmation of cytotoxicity in S16 Pmp22-F2sN Schwann cells (luciferase reporters placed in the Pmp22 gene). shares compounds with PMP22 txn. S16 Schwann cells viability, CellTiter-Glo ATP luminescence, 24 h. Potency, µM (titrated, usually from 57.5 µM), hits mostly cytotoxic. 690 tested, 7% active. AID 1508641
PMP22 txn conf: confirmation of modulators of PMP22 gene transcription in S16 cells; shares compounds with PMP22 txn; S16 Schwann cells Pmp22-F2sN, dual luciferase, 24 h; Potency, µM (titrated, usually from 57.5 µM), usual class: inhibitors; 690 tested, 22% active; active means clear falling dose curves in both reporters; inconclusive means both reporters move, but less clearly or upward; inactive means either reporter flat; the % is the FLuc reporter signal
Large screens that a line does not name were inactive (follow-up assays come after a bar, where shown). Unless noted, the call rests on the fitted dose curve; in most records, active means well fitted curve in the direction sought with a large enough effect; inconclusive means small, poorly fitted or top-dose-only effect, or another doubt; inactive means no such curve, though single readings can be large; an effect the other way counts as inactive or inconclusive.

Oc1cccc(-c2nc(N3CCOCC3)c3oc4ncccc4c3n2)c1	none (no result: p53null 39C kill, pS6 MEF inh, PMP22 txn, p53null 32C tox, S16 F2sN tox)
COc1ccc(CCC(=O)c2c(O)cc(O[C@@H]3O[C@H](CO)[C@@H](O)[C@H](O)[C@@H]3O[C@@H]3O[C@@H](C)[C@H](O)[C@@H](O)[C@@H]3O)cc2O)cc1O	none (no result: p53null 39C kill, pS6 MEF inh, PMP22 txn, p53null 32C tox, S16 F2sN tox)
Cc1cccc(-c2nnn3c2nc(NCCC(C)C)c2ccccc23)c1	PMP22 txn 13.4µM | NLuc sat counter inactive | NLuc Km counter inactive | FLuc counter inactive | S16 viab conf inactive | PMP22 txn conf inactive
CCCN(CCC)CCCNC(=O)c1cc2c(=O)oc3ccc(C)cc3c2s1	PMP22 txn inconclusive, S16 F2sN tox inconclusive | NLuc sat counter inactive | NLuc Km counter inactive | FLuc counter inactive | S16 viab conf inconclusive | PMP22 txn conf inconclusive
Cc1cc2c(cc1C1(c3ccc(C(=O)O)cn3)CC1)C(C)(C)CCC2(C)C	none (no result: p53null 39C kill, pS6 MEF inh, PMP22 txn, p53null 32C tox, S16 F2sN tox)
Cc1cccc(N2CCN(C(=O)c3ccc(CS(=O)c4cccc(Cl)c4)o3)CC2)c1C (stereo unspecified)	p53null 39C kill inconclusive, pS6 MEF inh 7.36µM, PMP22 txn 9.58µM, S16 F2sN tox inconclusive | NLuc sat counter inactive | NLuc Km counter inconclusive | FLuc counter inactive | S16 viab conf inactive | PMP22 txn conf inconclusive
Cc1ccc(S(=O)(=O)Cc2ccc(C(=O)N3CCN(c4cccc(C)c4C)CC3)o2)cc1	pS6 MEF inh inconclusive, PMP22 txn 13.9µM | NLuc sat counter inactive | NLuc Km counter inactive | FLuc counter inactive | S16 viab conf inactive | PMP22 txn conf inconclusive
COc1ccc(NC(=O)Cn2c(=O)n(Cc3ccccc3Cl)c(=O)c3cc(OC)c(OC)cc32)cc1OC	PMP22 txn 13µM | NLuc sat counter inactive | NLuc Km counter inactive | FLuc counter inactive | S16 viab conf inactive | PMP22 txn conf inactive
COc1ccc(NC(=O)Cn2c(=O)n(CCCC(=O)NCc3ccccc3OC)c(=O)c3ccccc32)cc1Cl	pS6 MEF inh inconclusive, PMP22 txn inconclusive
O=C(Nc1ccccc1Br)N[C@@H]1CCN(c2ccc(C(F)(F)F)cn2)C1	none (no result: p53null 39C kill, pS6 MEF inh, PMP22 txn, p53null 32C tox, S16 F2sN tox)
O=S(=O)(c1ccc(Cl)cc1)c1nnn2c1nc(N1CCCCC1)c1sccc12	PMP22 txn inconclusive | NLuc sat counter inconclusive | NLuc Km counter inactive | FLuc counter inactive | S16 viab conf inactive | PMP22 txn conf inconclusive
CC(C)C[C@H](NC(=O)[C@H](Cc1ccccc1)NC(=O)c1cnccn1)B(O)O	none (no result: p53null 39C kill, pS6 MEF inh, PMP22 txn, p53null 32C tox, S16 F2sN tox)
O=C(Cn1c(=O)n(Cc2ccccc2)c(=O)c2sc3ccccc3c21)Nc1ccc(F)cc1	p53null 39C kill inconclusive, PMP22 txn 14µM, S16 F2sN tox inconclusive | NLuc sat counter inactive | NLuc Km counter inactive | FLuc counter inactive | S16 viab conf inconclusive | PMP22 txn conf inconclusive
